# According to article PMC7862700, “An all-to-all approach to the identification of sequence-specific readers for epigenetic DNA modifications on cytosine”:
# Tests used:
# Assay in all cases: DAPPL (digital affinity profiling via proximity ligation, sequencing); 10 mM Tris-HCl pH 7.5, 50 mM NaCl, 1 mM DTT, 4% glycerol, room temperature, 30 min; GST-TFs on glutathione beads, 16-mer random dsDNA library, 0.1% formaldehyde crosslink after washing; high values mean tight binding
# [1] = target: T1, FLI1 (Homo sapiens, UniProt Q01543 1-452); settings: protein: recombinant; tags: N-terminal GST; dsDNA, one strand shown
# T1 sequence: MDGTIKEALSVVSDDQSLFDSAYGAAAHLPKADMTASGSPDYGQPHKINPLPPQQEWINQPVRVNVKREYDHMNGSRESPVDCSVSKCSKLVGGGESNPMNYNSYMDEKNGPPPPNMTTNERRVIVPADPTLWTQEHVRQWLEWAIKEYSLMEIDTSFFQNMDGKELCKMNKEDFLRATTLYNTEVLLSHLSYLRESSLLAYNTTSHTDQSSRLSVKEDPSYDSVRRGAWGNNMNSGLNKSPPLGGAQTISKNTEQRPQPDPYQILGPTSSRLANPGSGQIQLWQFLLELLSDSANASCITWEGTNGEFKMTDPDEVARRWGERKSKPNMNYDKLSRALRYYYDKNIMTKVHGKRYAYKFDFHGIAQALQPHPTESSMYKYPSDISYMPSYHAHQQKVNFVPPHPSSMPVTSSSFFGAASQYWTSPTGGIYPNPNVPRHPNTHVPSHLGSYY
# Outline: (§1)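 After expression in yeast as GST fusions, human transcription factors were bound to glutathione beads, DNA-barcoded and mixed with a tag-only sample. The pools were incubated with 200 nmole of a 16-mer random double-stranded DNA library in Tris/NaCl/DTT/glycerol buffer (30 min, room temperature), washed and crosslinked with 0.1% formaldehyde. Proximity ligation with BsaI/T4 ligase ran for 1 h at 37 °C, before PCR amplification and sequencing on an Illumina NextSeq500. Binding signal is a hexamer's read frequency for a factor divided by its frequency for the tag-only sample.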
# [2] = target: T2, ELK1 (Homo sapiens, UniProt P19419 1-428); settings: protein: recombinant; tags: N-terminal GST; dsDNA, one strand shown
# T2 sequence: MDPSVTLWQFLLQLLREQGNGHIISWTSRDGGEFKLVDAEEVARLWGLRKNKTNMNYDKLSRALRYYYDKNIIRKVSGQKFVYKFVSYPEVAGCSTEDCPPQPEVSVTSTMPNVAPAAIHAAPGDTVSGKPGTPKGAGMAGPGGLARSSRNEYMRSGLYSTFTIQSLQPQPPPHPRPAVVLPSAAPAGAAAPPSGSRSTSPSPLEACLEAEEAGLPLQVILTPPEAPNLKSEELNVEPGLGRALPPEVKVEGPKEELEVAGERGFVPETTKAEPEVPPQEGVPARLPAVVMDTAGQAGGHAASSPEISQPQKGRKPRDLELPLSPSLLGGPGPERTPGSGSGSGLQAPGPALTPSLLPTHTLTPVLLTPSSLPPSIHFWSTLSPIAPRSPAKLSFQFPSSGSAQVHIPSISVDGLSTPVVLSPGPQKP
# Outline: as §1
# [3] = target: T3, GABPA (Homo sapiens, UniProt Q06546 1-454); settings: protein: recombinant; tags: N-terminal GST; dsDNA, one strand shown
# T3 sequence: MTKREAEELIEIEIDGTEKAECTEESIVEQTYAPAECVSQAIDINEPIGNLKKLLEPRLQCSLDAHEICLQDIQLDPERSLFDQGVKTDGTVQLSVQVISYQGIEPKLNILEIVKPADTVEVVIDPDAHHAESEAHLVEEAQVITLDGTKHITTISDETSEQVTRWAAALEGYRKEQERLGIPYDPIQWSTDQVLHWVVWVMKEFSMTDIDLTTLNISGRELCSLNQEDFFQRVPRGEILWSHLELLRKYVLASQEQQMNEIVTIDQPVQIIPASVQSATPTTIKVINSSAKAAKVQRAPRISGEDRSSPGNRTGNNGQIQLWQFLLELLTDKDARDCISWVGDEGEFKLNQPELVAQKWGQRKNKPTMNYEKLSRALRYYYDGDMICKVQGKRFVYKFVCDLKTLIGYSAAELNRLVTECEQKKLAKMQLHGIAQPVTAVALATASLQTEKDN
# Outline: as §1
# [4] = target: T4, ERG (Homo sapiens, UniProt P11308 1-479); settings: protein: recombinant; tags: N-terminal GST; dsDNA, one strand shown
# T4 sequence: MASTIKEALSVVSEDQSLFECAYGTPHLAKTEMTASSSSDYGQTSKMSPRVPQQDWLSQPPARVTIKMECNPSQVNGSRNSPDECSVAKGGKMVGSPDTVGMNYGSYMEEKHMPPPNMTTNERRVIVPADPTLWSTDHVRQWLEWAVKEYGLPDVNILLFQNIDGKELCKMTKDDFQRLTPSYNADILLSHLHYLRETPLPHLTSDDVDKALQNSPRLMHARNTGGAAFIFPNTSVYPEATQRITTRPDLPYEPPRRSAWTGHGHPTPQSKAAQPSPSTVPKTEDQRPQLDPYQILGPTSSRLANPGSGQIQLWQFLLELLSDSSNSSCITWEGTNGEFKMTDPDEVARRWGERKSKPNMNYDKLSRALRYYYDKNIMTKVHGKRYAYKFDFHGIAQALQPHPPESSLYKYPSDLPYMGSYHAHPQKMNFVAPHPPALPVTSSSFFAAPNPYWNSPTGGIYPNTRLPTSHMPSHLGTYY
# Outline: as §1
# [5] = target: ELF1 (Homo sapiens, UniProt P32519 1-619); settings: protein: recombinant; tags: N-terminal GST; dsDNA, one strand shown
# Outline: as §1
# [6] = target: T5, EHF (Homo sapiens, UniProt Q9NZC4 1-300); settings: protein: recombinant; tags: N-terminal GST; dsDNA, one strand shown
# T5 sequence: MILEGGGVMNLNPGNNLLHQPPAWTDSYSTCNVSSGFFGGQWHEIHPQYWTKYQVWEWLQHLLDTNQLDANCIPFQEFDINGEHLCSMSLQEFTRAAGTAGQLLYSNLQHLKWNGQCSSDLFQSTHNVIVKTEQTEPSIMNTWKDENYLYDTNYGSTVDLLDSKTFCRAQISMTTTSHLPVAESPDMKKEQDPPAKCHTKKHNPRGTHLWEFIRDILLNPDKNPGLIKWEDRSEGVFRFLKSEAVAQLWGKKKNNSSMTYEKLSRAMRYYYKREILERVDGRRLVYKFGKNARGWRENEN
# Outline: as §1
# [7] = target: SPI1 (Homo sapiens, UniProt P17947 1-270); settings: protein: recombinant; tags: N-terminal GST; dsDNA, one strand shown
# Outline: as §1
# [8] = target: SPIB (Homo sapiens, UniProt Q01892 1-262); settings: protein: recombinant; tags: N-terminal GST; dsDNA, one strand shown
# Outline: as §1
# [9] = target: T6, ELK3 (Homo sapiens, UniProt P41970 1-407); settings: protein: recombinant; tags: N-terminal GST; dsDNA, one strand shown
# T6 sequence: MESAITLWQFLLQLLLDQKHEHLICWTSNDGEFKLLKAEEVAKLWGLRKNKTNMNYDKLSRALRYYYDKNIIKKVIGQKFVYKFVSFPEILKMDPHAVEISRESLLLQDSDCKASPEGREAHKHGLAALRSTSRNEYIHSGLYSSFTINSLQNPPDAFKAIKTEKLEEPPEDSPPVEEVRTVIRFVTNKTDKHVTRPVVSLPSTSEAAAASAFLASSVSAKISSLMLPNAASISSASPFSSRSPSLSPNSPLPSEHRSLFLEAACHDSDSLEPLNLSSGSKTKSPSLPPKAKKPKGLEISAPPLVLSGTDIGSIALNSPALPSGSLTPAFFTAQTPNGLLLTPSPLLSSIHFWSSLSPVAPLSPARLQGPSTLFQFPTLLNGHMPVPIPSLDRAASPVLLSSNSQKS
# Outline: as §1
# [10] = target: T7, FEV (Homo sapiens, UniProt Q99581 1-238); settings: protein: recombinant; tags: N-terminal GST; dsDNA, one strand shown
# T7 sequence: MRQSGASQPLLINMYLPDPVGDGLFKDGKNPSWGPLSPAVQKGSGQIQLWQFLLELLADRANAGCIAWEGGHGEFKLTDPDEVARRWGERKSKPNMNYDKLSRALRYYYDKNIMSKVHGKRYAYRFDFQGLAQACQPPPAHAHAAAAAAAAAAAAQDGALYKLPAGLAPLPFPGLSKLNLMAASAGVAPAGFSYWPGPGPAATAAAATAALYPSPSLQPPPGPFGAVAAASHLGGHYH
# Outline: as §1
# [11] = target: ETV5 (Homo sapiens, UniProt P41161 1-510); settings: protein: recombinant; tags: N-terminal GST; dsDNA, one strand shown
# Outline: as §1
# [12] = target: HSF1 (Homo sapiens, UniProt Q00613 1-529); settings: protein: recombinant; tags: N-terminal GST; chain copies: 3; dsDNA, one strand shown
# Outline: as §1
# [13] = target: T8, SPIC (Homo sapiens, UniProt Q8N5J4 1-248); settings: protein: recombinant; tags: N-terminal GST; dsDNA, one strand shown
# T8 sequence: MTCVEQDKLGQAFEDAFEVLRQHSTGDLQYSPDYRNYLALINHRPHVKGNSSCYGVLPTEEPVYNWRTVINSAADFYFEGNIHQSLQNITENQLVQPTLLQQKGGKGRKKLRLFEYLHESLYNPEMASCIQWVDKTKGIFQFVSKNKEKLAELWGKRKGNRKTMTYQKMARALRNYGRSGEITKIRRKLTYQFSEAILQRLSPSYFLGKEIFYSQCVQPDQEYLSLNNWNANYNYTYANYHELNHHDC
# Outline: as §1
# [14] = target: ELF4 (Homo sapiens, UniProt Q99607 1-663); settings: protein: recombinant; tags: N-terminal GST; dsDNA, one strand shown
# Outline: as §1
# [15] = target: T9, ELK4 (Homo sapiens, UniProt P28324-2 1-405); settings: protein: recombinant; tags: N-terminal GST; dsDNA, one strand shown
# T9 sequence: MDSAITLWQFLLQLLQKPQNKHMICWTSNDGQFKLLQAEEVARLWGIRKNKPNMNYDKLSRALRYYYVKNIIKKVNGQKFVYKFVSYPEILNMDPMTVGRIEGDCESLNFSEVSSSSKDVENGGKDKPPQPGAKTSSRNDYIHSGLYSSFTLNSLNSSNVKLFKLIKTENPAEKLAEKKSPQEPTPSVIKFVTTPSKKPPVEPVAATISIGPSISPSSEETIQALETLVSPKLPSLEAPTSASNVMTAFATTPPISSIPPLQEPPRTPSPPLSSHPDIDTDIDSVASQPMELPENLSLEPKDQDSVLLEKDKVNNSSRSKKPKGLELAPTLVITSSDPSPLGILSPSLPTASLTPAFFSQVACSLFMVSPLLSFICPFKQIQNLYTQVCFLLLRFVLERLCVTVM
# Outline: as §1
# [16] = target: CRX (Homo sapiens, UniProt O43186 1-299); settings: protein: recombinant; tags: N-terminal GST; dsDNA, one strand shown
# Outline: as §1
# [17] = target: ETV1 (Homo sapiens, UniProt P50549 1-477); settings: protein: recombinant; tags: N-terminal GST; dsDNA, one strand shown
# Outline: as §1
# Sequence of ETV1 (P50549 whole entry): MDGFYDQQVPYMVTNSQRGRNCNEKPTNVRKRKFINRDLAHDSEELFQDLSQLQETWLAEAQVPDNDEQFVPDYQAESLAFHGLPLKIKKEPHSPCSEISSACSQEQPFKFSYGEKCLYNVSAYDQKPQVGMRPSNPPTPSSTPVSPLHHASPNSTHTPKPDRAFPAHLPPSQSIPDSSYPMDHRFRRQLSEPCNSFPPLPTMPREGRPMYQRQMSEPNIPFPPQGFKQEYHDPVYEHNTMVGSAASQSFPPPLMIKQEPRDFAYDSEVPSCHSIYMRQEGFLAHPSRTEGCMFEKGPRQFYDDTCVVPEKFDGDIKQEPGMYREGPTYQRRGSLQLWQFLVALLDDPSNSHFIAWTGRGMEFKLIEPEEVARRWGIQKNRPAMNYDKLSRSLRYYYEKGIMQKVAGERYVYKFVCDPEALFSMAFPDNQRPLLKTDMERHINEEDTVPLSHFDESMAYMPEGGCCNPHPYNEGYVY
# Sequence of CRX (O43186 whole entry): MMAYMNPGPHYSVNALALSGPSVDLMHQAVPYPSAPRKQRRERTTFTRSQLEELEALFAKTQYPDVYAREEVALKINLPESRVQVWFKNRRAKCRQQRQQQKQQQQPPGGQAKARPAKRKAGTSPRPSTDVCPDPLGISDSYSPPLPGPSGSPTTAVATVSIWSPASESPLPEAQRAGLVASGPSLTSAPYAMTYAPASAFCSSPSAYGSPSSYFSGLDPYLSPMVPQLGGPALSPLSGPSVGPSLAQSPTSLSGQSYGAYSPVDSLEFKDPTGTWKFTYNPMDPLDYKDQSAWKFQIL
# Sequence of ELF4 (Q99607 whole entry): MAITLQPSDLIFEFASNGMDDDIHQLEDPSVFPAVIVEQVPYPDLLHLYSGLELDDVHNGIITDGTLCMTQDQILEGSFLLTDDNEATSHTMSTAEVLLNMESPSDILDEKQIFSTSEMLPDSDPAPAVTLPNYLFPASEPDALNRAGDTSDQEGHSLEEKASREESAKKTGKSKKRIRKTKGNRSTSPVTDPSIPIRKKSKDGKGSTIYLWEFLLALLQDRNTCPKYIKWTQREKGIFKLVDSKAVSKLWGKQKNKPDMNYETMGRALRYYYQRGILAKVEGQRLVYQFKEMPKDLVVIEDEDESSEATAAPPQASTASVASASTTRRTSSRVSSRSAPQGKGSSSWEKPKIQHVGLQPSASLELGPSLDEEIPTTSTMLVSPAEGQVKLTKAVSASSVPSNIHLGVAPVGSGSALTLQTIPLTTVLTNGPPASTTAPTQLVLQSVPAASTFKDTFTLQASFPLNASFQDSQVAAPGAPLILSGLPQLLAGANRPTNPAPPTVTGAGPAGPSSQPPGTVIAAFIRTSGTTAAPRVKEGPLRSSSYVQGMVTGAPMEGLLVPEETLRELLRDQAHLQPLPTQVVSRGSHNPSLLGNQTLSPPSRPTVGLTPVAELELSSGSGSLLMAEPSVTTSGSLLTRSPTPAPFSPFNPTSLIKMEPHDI
# Sequence of SPIB (Q01892 whole entry): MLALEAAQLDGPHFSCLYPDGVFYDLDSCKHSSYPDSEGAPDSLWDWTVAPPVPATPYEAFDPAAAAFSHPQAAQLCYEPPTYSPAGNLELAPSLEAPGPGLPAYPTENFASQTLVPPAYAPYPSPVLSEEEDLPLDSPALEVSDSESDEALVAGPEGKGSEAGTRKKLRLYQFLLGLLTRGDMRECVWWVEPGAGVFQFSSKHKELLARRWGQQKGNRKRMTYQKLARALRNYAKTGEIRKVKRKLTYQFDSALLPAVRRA
# Sequence of ETV5 (P41161 whole entry): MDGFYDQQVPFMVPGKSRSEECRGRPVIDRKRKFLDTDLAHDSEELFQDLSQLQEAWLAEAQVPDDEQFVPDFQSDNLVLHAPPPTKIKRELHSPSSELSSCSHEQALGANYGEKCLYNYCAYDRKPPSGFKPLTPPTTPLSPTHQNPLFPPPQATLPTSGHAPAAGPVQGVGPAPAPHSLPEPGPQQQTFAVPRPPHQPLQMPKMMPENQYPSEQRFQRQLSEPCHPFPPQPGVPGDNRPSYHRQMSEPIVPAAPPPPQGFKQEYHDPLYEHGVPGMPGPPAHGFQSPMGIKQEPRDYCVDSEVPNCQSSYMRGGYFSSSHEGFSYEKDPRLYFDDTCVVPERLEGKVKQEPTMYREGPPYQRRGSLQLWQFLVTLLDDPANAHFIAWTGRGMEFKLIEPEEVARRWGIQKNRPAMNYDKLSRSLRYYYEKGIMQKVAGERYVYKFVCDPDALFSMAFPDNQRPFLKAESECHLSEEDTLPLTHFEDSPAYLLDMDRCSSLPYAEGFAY
# Sequence of HSF1 (Q00613 whole entry): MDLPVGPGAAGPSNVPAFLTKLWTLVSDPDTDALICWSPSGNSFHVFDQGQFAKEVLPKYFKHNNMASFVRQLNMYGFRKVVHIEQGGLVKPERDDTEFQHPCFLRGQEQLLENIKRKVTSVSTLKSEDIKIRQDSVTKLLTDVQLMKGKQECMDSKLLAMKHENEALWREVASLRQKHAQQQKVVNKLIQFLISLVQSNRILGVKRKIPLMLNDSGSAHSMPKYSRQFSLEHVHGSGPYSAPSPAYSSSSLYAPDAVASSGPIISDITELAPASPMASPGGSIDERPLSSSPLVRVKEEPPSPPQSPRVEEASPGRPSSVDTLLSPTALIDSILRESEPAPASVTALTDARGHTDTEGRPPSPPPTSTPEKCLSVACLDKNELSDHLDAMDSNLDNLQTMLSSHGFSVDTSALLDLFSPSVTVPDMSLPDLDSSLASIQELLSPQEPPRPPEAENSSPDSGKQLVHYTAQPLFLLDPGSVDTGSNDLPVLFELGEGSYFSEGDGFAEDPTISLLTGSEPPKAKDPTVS
# Sequence of ELF1 (P32519 whole entry): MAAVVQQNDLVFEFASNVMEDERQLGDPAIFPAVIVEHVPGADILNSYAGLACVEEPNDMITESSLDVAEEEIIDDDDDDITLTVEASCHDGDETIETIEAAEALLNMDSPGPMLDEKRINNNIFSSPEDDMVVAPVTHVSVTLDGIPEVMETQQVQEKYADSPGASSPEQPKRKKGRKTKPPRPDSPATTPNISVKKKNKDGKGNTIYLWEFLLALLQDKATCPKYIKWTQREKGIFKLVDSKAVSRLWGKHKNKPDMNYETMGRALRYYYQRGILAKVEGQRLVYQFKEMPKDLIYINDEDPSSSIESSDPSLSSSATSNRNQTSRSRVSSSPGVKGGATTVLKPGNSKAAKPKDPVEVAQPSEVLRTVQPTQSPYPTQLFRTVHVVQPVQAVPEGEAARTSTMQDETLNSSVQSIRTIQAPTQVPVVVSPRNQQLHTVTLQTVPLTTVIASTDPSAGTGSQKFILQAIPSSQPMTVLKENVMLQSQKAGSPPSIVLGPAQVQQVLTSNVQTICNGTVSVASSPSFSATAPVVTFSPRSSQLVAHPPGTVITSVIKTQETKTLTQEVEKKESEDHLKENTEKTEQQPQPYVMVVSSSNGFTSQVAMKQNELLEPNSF
sequence,measurement,setting,value
TAGAAA,binding signal,[1],"1.1 fold enrichment (6-mer frequency, TF over GST control)"
same,binding signal,[2],"1.03 fold enrichment (6-mer frequency, TF over GST control)"
same,binding signal,[3],"1.02 fold enrichment (6-mer frequency, TF over GST control)"
same,binding signal,[4],"1.04 fold enrichment (6-mer frequency, TF over GST control)"
same,binding signal,[5],"1.09 fold enrichment (6-mer frequency, TF over GST control)"
same,binding signal,[6],"1.07 fold enrichment (6-mer frequency, TF over GST control)"
same,binding signal,[7],"1.11 fold enrichment (6-mer frequency, TF over GST control)"
same,binding signal,[8],"1.11 fold enrichment (6-mer frequency, TF over GST control)"
same,binding signal,[9],"1.09 fold enrichment (6-mer frequency, TF over GST control)"
same,binding signal,[10],"1.04 fold enrichment (6-mer frequency, TF over GST control)"
same,binding signal,[11],"1.03 fold enrichment (6-mer frequency, TF over GST control)"
same,binding signal,[12],"3.06 fold enrichment (6-mer frequency, TF over GST control)"
same,binding signal,[13],"1.12 fold enrichment (6-mer frequency, TF over GST control)"
same,binding signal,[14],"1.1 fold enrichment (6-mer frequency, TF over GST control)"
same,binding signal,[15],"1.13 fold enrichment (6-mer frequency, TF over GST control)"
same,binding signal,[16],"1.58 fold enrichment (6-mer frequency, TF over GST control)"
same,binding signal,[17],"1.13 fold enrichment (6-mer frequency, TF over GST control)"
